Structures are written as SMILES. This is part of a sample that, as a whole, favours compounds with a hit. Of some 83,000 tested, about 20% had one in any assay.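 48-hour exposure, single concentration, 96-well plates; percent growth endpoint where 0 means no net growth. Active: below 10.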 Calls of active or inactive are those of the source.

In the assay the test system is HOP-62 NSCLC. The assay is described as follows: NCI-60 one-dose screen, 48 h (100 = growth as untreated, 0 = no growth, -100 = all killed). The settings on record: 10 µM unless noted.
In the case of `CC1Cc2c(Cl)ncnc2N(C)c2ccc(F)cc21` (stereo not given), the growth was 93.2% (inactive). Next, `N#CC1=C(N)Oc2c(sc3c(Br)cccc23)C1c1ccc(F)cc1` (stereo not given): 26.3% (inactive); `COc1ccc(/C(C)=C(/c2ccc(OCCCN(C)C)cc2)c2ccc(OC(=O)Cc3ccccc3)cc2)cc1`: 83.3% (inactive). With `O=C1Nc2ccccc2[C@]12CC(c1ccccc1)=NN2` the figure was 59.6% (inactive); with `CN(CCOc1ccc(C#N)cc1)CCOc1ccc(C#N)cc1`, 46% (inactive).

With `Cc1ccc(Sc2nnc(/N=C3\C(=O)Nc4ccccc43)s2)cc1`, the growth was 96.5% (inactive). Turning to `Cn1cc(-c2nonc2-c2c[nH]c3ccc(Br)cc23)c2cc(Br)ccc21`, the growth was 29.1% (inactive). With `Cc1ccc(NC(=S)NNC(=S)NNc2ccccc2)cc1C` the figure was 106% (inactive). Next, `COc1ccc(-c2csc(N(C(=O)N3CCN(c4cc5c(cc4F)c(=O)c(C(=O)O)cn5C4CC4)CC3)c3ccccc3)n2)cc1`: 9.2% (active); `O=[N+]([O-])c1ccc(N/N=C(/C(=N/Nc2ccc([N+](=O)[O-])cc2)c2ccccc2)c2ccccc2)cc1`: 76.6% (inactive); `CCCCCCCCn1ccc2cc(NC(=O)CN3CCN(c4nc(C)cc(Cl)n4)CC3)ccc21`: 99.3% (inactive). Next, `COc1ccc(-c2cc(-c3ccc(Cl)cc3)c(C#N)c(=O)n2CCCCC(=O)Nc2ccccc2N)cc1`: 64.1% (inactive).

For `CCOC(=O)c1c2c(n3ccc(C)cc13)C(=O)c1ccccc1C2=O`, the growth is 106% (inactive). Next, `COc1ccc(-c2nc3c(c(-c4ccccc4)nn3-c3ccccc3)c(-c3ccc(N4CCN(C)CC4)cc3)c2C#N)cc1`: 103% (inactive). With `Cc1ccc(-n2c(=S)[nH]c3sc4c(c3c2=O)CCC(=O)C4)cc1` the figure was 63.6% (inactive); with `COc1cc(-c2cc(-c3ccc(N(C)C)cc3)nc(N3CCC(O)CC3)c2C#N)cc(OC)c1OC`, 41.4% (inactive); with `O=Cc1ccc([N+](=O)[O-])s1`, 105% (inactive).

As for `CC1=NN(c2nc(SCC(=O)Nc3nc4ccc(C)cc4s3)nc(-c3ccccc3)c2C#N)C(=O)C1`, the growth was 86.4% (inactive). As for `O=C(CSc1nc(-c2ccccc2)[nH]c1S(=O)(=O)c1ccccc1)NC1CC1`, the growth was 21.2% (inactive). With `Nc1ncnc2c1N=C(c1ccc3c(c1)OCO3)CC(c1cccc(Nc3ccnc4cc(Cl)ccc34)c1)N2` (stereo not given) the figure was 64% (inactive); with `O=C(CN1C(=O)CCC1=O)Nc1ncc(Cc2ccc(F)cc2)s1`, 105% (inactive); with `Cn1cc(-c2csc(-c3ccc(Cl)cc3)n2)c2cccnc21`, -53.7% [100 µM] (active). With `CN(Cc1ccc(C(F)(F)F)cc1)CC(O)C(=O)Nc1ccc(Cl)cc1` (stereo not given) the figure was -37.8% (active). Next, `CCCCCOc1ccc(C(=O)/C(Br)=C/C(=O)O)cc1`: 214% (inactive); `CCN(CC)CCCN1C(=O)c2c(c(C)c3c(oc4cc(O)ccc43)c2C)C1=O`: 94.5% (inactive); `CCOP(=O)(OCC)c1nc(-c2ccccc2)oc1NCc1cccnc1`: 100% (inactive). Turning to `O=C(CCC(=O)N/N=C/c1ccccc1O)N/N=C/c1ccccc1O`, the growth was 36.2% (inactive). As for `S=C(Nc1ccc(-c2nc(N3CCOCC3)c3cccn3n2)cc1)Nc1cccnc1`, the growth is 46.6% (inactive). Next, `N#Cc1c(N)nnn1Cc1cc(=O)oc2c1ccc1ccccc12`: 101% (inactive); `Fc1ccc2[nH]cc(-c3nonc3-c3c[nH]c4ccc(Br)cc34)c2c1`: 9.17% (active); `O=Nc1c(-c2c(O)[nH]c3ncccc23)[nH]c2ccccc12`: 45.9% (inactive). As to `Fc1cccc(CNc2c3ccccc3nc3ccccc23)c1F`, the growth is 72.7% (inactive). With `CCn1c(=S)sc2c(Nc3ccc(F)cc3)nc(-c3cccnc3)nc21` the figure was 47.6% (inactive). Next, `CC(C)(C)n1cc(-c2ccnc(NCCNS(=O)(=O)c3cccc(F)c3)c2)c(-c2ccccc2)n1`: 101% (inactive); `Cc1cc2c(O)c(-c3cc(Cl)ccc3Cl)c3sc(=O)oc3c2cc1C`: 87.8% (inactive); `Fc1ccc(-c2nn(-c3ccccc3)cc2-c2nc3ccccc3o2)cc1`: 48.7% (inactive). With `OB(O)c1cccc(-c2nc3ccc4[nH]ncc4c3c3c2CCCC3)c1` the figure was 42.3% (inactive). Turning to `O=C(CSc1nc2ccc([N+](=O)[O-])cc2[nH]1)Nc1ccc(F)cc1`, the growth is 105% (inactive). With `CNC(=O)c1c(NC(=O)c2ccc(C(F)(F)F)cc2)sc2c1CCC(=O)C2` the figure was 14.5% (inactive). Next, `N#Cc1cccc(NC(=O)c2oc3ccccc3c2-c2cnn(-c3ccccc3)c2)c1`: 92.6% [50 µM] (inactive).

The values are drawn from PubChem BioAssay (NCI).
